An excerpt weighted towards active compounds, which were near 10% of everything screened.
GLS inh: glutaminase GLS (human) inhibition; O94925; GLS enzymatic activity, qHTS titration; Potency, µM (series often up to 45.5 µM), hits mostly inhibitors; 410,000 tested, 0.21% active; AID 624170
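Glutamate formation by hKGA was monitored fluorometrically using coupled glutamate oxidase, HRP and Amplex Red. Substrate was added as 1 mM L-glutamine solution; incubation was 30 min at RT after an initial read.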
JMJD2A Tudor inh: blocks the human JMJD2A Tudor domain; O75164; AlphaScreen JMJD2A-Tudor / H3K4me3 peptide binding; Potency, µM (titrated, usually from 114 µM), actives largely listed as inhibitors; 390,000 tested, 4.4% active; further: nearly all actives have a fitted effect of over 50% in size
G9a block: blocks human histone lysine methyltransferase G9a; Potency, µM (titrated, usually from 102 µM), most hits filed as inhibitors; AID 504332; 350,000 tested, 8.8% active; G9a H3K9 monomethylation, AlphaScreen, 2 h; Q96KQ7; further: nearly all actives have a fitted effect of over 75% in size
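Compounds were preincubated with 20 nM G9a for 15 min, after which biotinylated H3K9 peptide (500 nM) and SAM (20 uM) started a 2 h room-temperature reaction. Monomethylated product was quantified by antibody-based AlphaScreen chemiluminescence.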
HP1b binding inh: HP1-beta chromodomain-methylated histone interaction inhibition | 390,000 tested, 0.56% active | Potency, µM (top dose mostly 114 µM), actives largely listed as inhibitors | AlphaScreen HP1-beta / biotin-H3K9me3 peptide binding | P83916; further: nearly all actives have a fitted effect of over 70% in size
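HP1-beta protein (50 nM final) preincubated 30 min at room temperature with biotinylated H3(1-18)K9me3 peptide (50 nM) in PBS pH 7.4, 0.01% Tween-20, then compound added for 30 min. AlphaScreen streptavidin donor/nickel chelate acceptor beads (10 ug/mL final), 30 min dark, luminescence read.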
BAZ2B inh: blocks human BAZ2B. 360,000 tested, 4.4% active. AlphaScreen BAZ2B-H3K14Ac peptide displacement. Potency, µM (top dose mostly 114 µM), usual class: inhibitors; further: nearly all actives have a fitted effect of over 60% in size
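AlphaScreen luminescence quantifies BAZ2B engagement of H3K14Ac peptide; the protein and biotinylated peptide are both at 50 nM final, buffer PBS pH 7.4 with 0.01% Tween-20, all steps at room temperature.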
Of the large screens only hits and unclear results are named; the others gave an inactive call; ! = repeats disagree. The call rests on the fitted dose curve; in most records, active means well fitted curve in the direction sought with a large enough effect; inconclusive means small, poorly fitted or top-dose-only effect, or another doubt; inactive means no such curve, though single readings can be large; an effect the other way counts as inactive or inconclusive.

COc1ccc(C2CC(=O)Oc3cc(C)c(Cl)c(C)c32)cc1 (configuration not stated)	none (no result: BAZ2B inh)
COc1ccccc1-c1cc(C(=O)Nc2ccccc2C(F)(F)F)no1	none
CN(C)c1ccc(CNCC2CCCO2)cc1 (configuration not stated)	G9a block inconclusive
Cc1ccc(C(=O)N/C(=C/c2ccco2)C(=O)O)cc1	none
COc1cccc(CN(Cc2cccnc2)S(=O)(=O)c2ccc(-n3cnnn3)c(C)c2)c1	JMJD2A Tudor inh 89µM, G9a block inconclusive, BAZ2B inh 79µM
Cc1ccc(C)c2c1cc(C)c1nnc(SCC(=O)c3cccs3)n12	JMJD2A Tudor inh inconclusive, G9a block 13µM
Cc1[nH]c2ccccc2c1C(c1ccccn1)c1c(C)[nH]c2ccccc12	G9a block 28µM, BAZ2B inh 35µM
COc1ccc(COCC(O)CN2CCC(CN3C(=O)c4cccc5cccc(c45)C3=O)CC2)cc1OC (configuration not stated)	G9a block 79µM
O=C(Nc1nc(=O)c2ccccc2s1)c1ccc(Cl)cc1	G9a block 4µM
CCc1nc(SCC(=O)N2CCN(C(=O)c3ccco3)CC2)c2c3c(sc2n1)CCCC3	JMJD2A Tudor inh inconclusive, G9a block 50µM
Nc1c(C=C2C=CC(=O)C=C2)c(=O)nc2sc(CC(=O)N3CCCCC3)nn12	G9a block inconclusive, BAZ2B inh inconclusive
Cc1ccc(S(=O)(=O)N/N=C\c2cc3c(cc2Br)OCO3)cc1	none
Cc1ccc(-n2c(O)c(C=Nc3ccccc3-c3n[nH]c(=S)[nH]c3=O)c3ccccc3c2=O)c(C)c1	JMJD2A Tudor inh 45µM, G9a block inconclusive, HP1b binding inh inconclusive, BAZ2B inh 40µM
Cn1c(=O)c(C(=O)COC(=O)c2cc(C3CC3)nc3ccccc23)c(N)n(Cc2ccccc2)c1=O	G9a block 79µM
CS(=O)(=O)N1N=C(c2ccco2)CC1c1cccc([N+](=O)[O-])c1 (configuration not stated)	none (no result: G9a block)
CC(C)(C)c1cc(CN2CCCC(O)C2)c(O)c(C(C)(C)C)c1 (configuration not stated)	JMJD2A Tudor inh inconclusive, G9a block inconclusive, BAZ2B inh 79.4µM
Cc1cc(C(=O)CN2C(=O)NC(CCS(C)(=O)=O)C2=O)c(C)n1C1CC1 (configuration not stated)	none (no result: G9a block, BAZ2B inh)
COc1ccc2nc(NC(=O)c3cccc(-c4cc5ccccc5oc4=O)c3)sc2c1	JMJD2A Tudor inh inconclusive, G9a block inconclusive
CCC(C)(C)c1ccc(Oc2ccc(N)cc2)cc1	JMJD2A Tudor inh 56µM, G9a block 40µM, HP1b binding inh inconclusive, BAZ2B inh inconclusive
NS(=O)(=O)c1ccc(CCNC(=O)c2ccc3nccnc3c2)cc1	GLS inh inconclusive, JMJD2A Tudor inh 40µM, HP1b binding inh 71µM (no result: G9a block, BAZ2B inh)
O=C(O)/C=C\c1ccccc1Oc1ccc(F)cc1	none
CCOC(=O)CSc1nc(C)[nH]c1[N+](=O)[O-]	none (no result: G9a block)
CC(=O)/C=C1/C(=O)Nc2ccccc21	GLS inh inconclusive, G9a block 11µM
O=c1sc2ccccc2c(=O)n1Cc1ccccc1F	GLS inh 13µM
CCOC(=O)N1CCN(c2c(N3CCN(c4ccccn4)CC3)c(=O)c2=O)CC1	G9a block inconclusive
CCc1ccc(S(=O)(=O)NCCc2cn3ccsc3n2)cc1	none
O=C(C1CCCCC1)N(CCN1CCN(c2ccccc2CO)CC1)c1ccccn1	none (no result: GLS inh, JMJD2A Tudor inh, HP1b binding inh, BAZ2B inh)
COc1ccc(-c2cc(=O)c3c(OC)c(OC)c(OC)c(OC)c3o2)cc1	none (no result: G9a block, BAZ2B inh)
COc1ccc(OC)c(C2Nc3c(Cl)ccc(C(=O)O)c3C3C=CCC32)c1 (configuration not stated)	JMJD2A Tudor inh inconclusive, G9a block 20µM, HP1b binding inh inconclusive
O=C(Nc1ccccc1)N(CCCN1CCOCC1)Cc1cc2cc3c(cc2[nH]c1=O)OCCO3	none
CN(C)c1ccc(CN2CCCCCC2)cc1	G9a block inconclusive
COC(=O)Cn1cc(C(=O)C2CC2)c2ccccc21	none
CSC1=NC=C(C#N)C2=NC(c3ccc(Cl)cc3)NN12 (configuration not stated)	GLS inh 13µM (no result: JMJD2A Tudor inh, G9a block, HP1b binding inh, BAZ2B inh)
CC(=O)Nc1ccc(/C(C)=N/NS(=O)(=O)c2ccccc2)cc1	G9a block inconclusive
O=C(Nc1nccs1)c1cc(-c2ccco2)nc2ccccc12	G9a block inconclusive, BAZ2B inh 50µM
